Results: the supplement of paper PMC6089552
Screen size: about 3,200 compounds; about 300 (9.4%) showed activity. For the sample, actives were picked, then their nearest neighbours and some compounds at random.

System: A673/TR/shEF
Assay: cell viability (LOESS-normalised, relative to median of negative controls) (log2 ratio); higher = more viable cells (less compound effect), active = hit call of the paper (over 3 MAD below the median)
Conditions: treatment time: 72 h
In short: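 Doxycycline, present or absent from 24 h before compounds, was used to induce EWS-FLI1 shRNA knockdown in A673/TR/shEF Ewing sarcoma cells at 1,500 per well in 384-well plates. Cells then received library compounds at two or more concentrations, or DMSO controls, for three days. Viability was measured by CellTiter-Glo luminescence on an Envision reader, and per-plate LOESS correction, division by the negative-control median and log2 transformation followed.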

[1] = 0.25 µM, library screen: screen1, EWS-FLI1 expression: high (no doxycycline)
[2] = 0.25 µM, library screen: screen1, EWS-FLI1 expression: low (doxycycline-induced shRNA knockdown)
[3] = 2.5 µM, library screen: screen1, EWS-FLI1 expression: high (no doxycycline)
[4] = 2.5 µM, library screen: screen1, EWS-FLI1 expression: low (doxycycline-induced shRNA knockdown)
[5] = 0.103 µM, library screen: screen3, EWS-FLI1 expression: high (no doxycycline)
[6] = 0.103 µM, library screen: screen3, EWS-FLI1 expression: low (doxycycline-induced shRNA knockdown)
[7] = 0.308 µM, library screen: screen3, EWS-FLI1 expression: high (no doxycycline)
[8] = 0.308 µM, library screen: screen3, EWS-FLI1 expression: low (doxycycline-induced shRNA knockdown)
[9] = 0.926 µM, library screen: screen3, EWS-FLI1 expression: high (no doxycycline)
[10] = 0.926 µM, library screen: screen3, EWS-FLI1 expression: low (doxycycline-induced shRNA knockdown)
[11] = 2.8 µM, library screen: screen3, EWS-FLI1 expression: high (no doxycycline)
[12] = 2.8 µM, library screen: screen3, EWS-FLI1 expression: low (doxycycline-induced shRNA knockdown)
[13] = 8.3 µM, library screen: screen3, EWS-FLI1 expression: high (no doxycycline)
[14] = 8.3 µM, library screen: screen3, EWS-FLI1 expression: low (doxycycline-induced shRNA knockdown)
[15] = 25 µM, library screen: screen3, EWS-FLI1 expression: high (no doxycycline)
[16] = 25 µM, library screen: screen3, EWS-FLI1 expression: low (doxycycline-induced shRNA knockdown)
[17] = 0.25 µM, library screen: screen2, EWS-FLI1 expression: high (no doxycycline)
[18] = 0.25 µM, library screen: screen2, EWS-FLI1 expression: low (doxycycline-induced shRNA knockdown)
[19] = 2.5 µM, library screen: screen2, EWS-FLI1 expression: high (no doxycycline)
[20] = 2.5 µM, library screen: screen2, EWS-FLI1 expression: low (doxycycline-induced shRNA knockdown)

Measured: cell viability (log2)

O=c1c(O)c(-c2cc(O)c(O)c(O)c2)oc2cc(O)ccc12
inactive: [1] 0.128 | [2] -0.0317 | [3] 0.0648 | [4] 0.111

COc1cc(CN2CCN(Cc3cccc(F)c3)CC2)cc2c1OCO2
inactive: [1] 0.0873 | [2] 0.0661 | [3] 0.0312 | [4] 0.0566

COc1ccc(-c2ccc3c(N4CCOCC4)nc(N4C[C@@H](C)O[C@@H](C)C4)nc3n2)cc1CO
inactive: [5] -0.102 | [6] -0.0255 | [7] -0.124 | [8] -0.0614 | [9] -0.171 | [10] -0.169
active: [11] -0.379 | [12] -0.377 | [13] -0.748 | [14] -0.617 | [15] -1.51 | [16] -1.39

COc1ccc(-c2ccc3c(N4CCOC[C@@H]4C)nc(N4CCOC[C@@H]4C)nc3n2)cc1CO
active: [5] -0.268 | [6] -0.292 | [7] -0.621 | [8] -0.525 | [9] -1.05 | [10] -0.821 | [11] -1.66 | [12] -1.37 | [13] -1.89 | [14] -1.59 | [15] -1.94 | [16] -1.78

COc1cc(/C=C2\SC(NC(C)=O)=NC2=O)cc(Br)c1OC
inactive: [1] 0.0313 | [2] 0.0267 | [3] 0.0885 | [4] 0.0962

O=C(O)Cc1cc(I)c(Oc2cc(I)c(O)c(I)c2)c(I)c1
inactive: [1] 0.0518 | [2] 0.0863 | [3] 0.0776 | [4] -0.0191

COC(=O)[C@H](O)[C@H]1C(C)(C)[C@H](O)[C@@H]2CC3=C4CC(=O)O[C@@H](c5ccco5)[C@]4(C)CC[C@@H]3[C@@]1(C)C2=O
inactive: [1] 0.0837 | [2] 0.0423 | [3] 0.0416 | [4] -0.137

COc1ccc(C2NC(=O)NC(C)=C2C(=O)Nc2ccccc2Cl)cc1OC (stereo not drawn)
inactive: [1] 0.0783 | [2] 0.013 | [3] 0.0736 | [4] -0.0647

CCCCCCCCCCCCC/C=C/[C@@H](O)[C@@H](N)CO
active: 25 µM, library screen: screen1, EWS-FLI1 expression: high (no doxycycline) -4.25 | 25 µM, library screen: screen1, EWS-FLI1 expression: low (doxycycline-induced shRNA knockdown) -4.31
inactive: 0.025 µM, library screen: screen1, EWS-FLI1 expression: high (no doxycycline) 0.0541 | 0.025 µM, library screen: screen1, EWS-FLI1 expression: low (doxycycline-induced shRNA knockdown) 0.028 | [1] 0.0998 | [2] 0.0415 | [17] 0.0615 | [18] 0.0389 | [3] 0.0515 | [4] 0.0695 | [19] 0.162 | [20] 0.0866

CCCCCCCCCCCCCCC[C@H](O)[C@H](N)CO
inactive: [17] 0.153 | [18] 0.105 | [19] 0.146 | [20] 0.102

CCCCCCCC/C=C/CCCCCCCC(=O)OC(CO)COC(=O)CCCCCCCCCCCCCCC (stereo not drawn)
inactive: [17] 0.242 | [18] 0.101 | [19] 0.231 | [20] 0.152

CCC(C)n1ncn(-c2ccc(N3CCN(c4ccc(OC[C@H]5CO[C@](Cn6cncn6)(c6ccc(Cl)cc6Cl)O5)cc4)CC3)cc2)c1=O (stereo partly drawn)
inactive: [5] -0.00587 | [6] -0.0322 | [7] 0.0158 | [8] 0.0366 | [9] 0.0942 | [10] 0.0808 | [11] 0.0248 | [12] 0.0437 | [13] -0.13 | [14] 0.0912 | [15] 0.0658 | [16] 0.11

COC(=O)C(O)c1ccccc1 (stereo not drawn)
inactive: [1] 0.0881 | [2] 0.0567 | [3] 0.0992 | [4] 0.015

Nc1ccc2c3c(cccc13)C(=O)NC2=O
inactive: [18] 0.0582 | [19] 0.0677 | [20] 0.123
active: [17] -0.219

COc1cc(/C=C/C=O)cc(OC)c1OC
inactive: [1] 0.0589 | [2] 0.0132 | [3] 0.0586 | [4] 0.0289

OC1C=CC(Br)C(O)C1O (stereo not drawn)
inactive: [17] 0.12 | [18] 0.141 | [19] 0.0654 | [20] 0.0803

FC(F)(F)c1ccc(/C=C/c2nc(COc3ccc(CCCCn4ccnn4)cc3)co2)cc1
active: [5] -0.325 | [7] -0.568 | [8] -0.12 | [9] -0.774 | [10] -0.153 | [11] -1.45 | [12] -0.118 | [13] -1.63 | [14] -0.193 | [15] -1.47 | [16] -0.184
inactive: [6] -0.0943

CC(=O)OC1CC[C@@]2(C)C(CC[C@H]3[C@@H]4CC=C(C(C)=O)[C@@]4(C)C(=O)C[C@@H]32)C1 (stereo partly drawn)
inactive: [1] 0.0289 | [2] 0.0314 | [3] 0.141 | [4] 0.0915

COC(=O)C[C@H]1C(C)(C)[C@H](O)[C@@H]2CC3=C4CC(O)O[C@@H](c5ccoc5)[C@]4(C)CCC3[C@@]1(C)C2=O (stereo partly drawn)
inactive: [1] 0.0798 | [2] 0.183 | [3] 0.141 | [4] 0.127

COc1ccc(CCN(C)CCc2ccc(OC)c(OC)c2)cc1OC
inactive: [17] 0.187 | [18] 0.0366 | [19] 0.198 | [20] 0.0294

COc1ccc(CCNCC(O)c2ccc(O)cc2)cc1OC (stereo not drawn)
inactive: [17] 0.167 | [18] -0.0395
active: [19] -0.721 | [20] -0.108

C[C@H](NCCc1ccc(O)cc1)[C@H](O)c1ccc(O)cc1
inactive: [5] -0.0282 | [6] 0.0403 | [1] 0.119 | [2] 0.0926 | [17] 0.11 | [18] 0.0788 | [7] 0.0762 | [8] 0.0395 | [9] 0.0419 | [10] 0.0833 | [3] 0.157 | [4] 0.125 | [19] 0.0729 | [20] -0.0642 | [11] 0.0463 | [12] 0.0441 | [13] 0.098 | [14] 0.0382 | [15] 0.0513 | [16] 0.0444

CC1(C)C(=O)C=C[C@]2(C)[C@H]3CC[C@@]4(C)[C@H](c5ccoc5)OC(=O)[C@H]5O[C@]54[C@]3(C)C=C[C@@H]12
inactive: [1] 0.0993 | [2] 0.0207 | [3] 0.1 | [4] 0.161
